In the library only some 7.3% were active in any assay of this set; here they are far more common.
NPC1 promoter act: qHTS Assay for NPC1 Promoter Activators | Huh7 NPC1 promoter luciferase reporter, 24 h | Potency, µM (titrated, usually from 9.22 µM), most hits filed as activators | actives 2.4% (n = 320,000) | AID 485313, 2010; further: nearly all actives have a fitted effect of over 60% in size
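Quantitative HTS used a cell-based reporter: Huh7 cells stably bearing the NPC1 promoter upstream of luciferase were treated with compounds for 24 h, and promoter activation was read as luminescence.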
Rab9 prom act: qHTS Assay for Rab9 Promoter Activators. Huh7 Rab9 promoter-luciferase reporter, luminescence, 24 h. Potency, µM (series often up to 9.22 µM), hits mostly activators. actives 2.8% (n = 320,000); further: nearly all actives have a fitted effect of over 60% in size
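Huh7 reporter line, Rab9 promoter upstream of luciferase. Compound exposure 24 h at 37 °C in reduced-serum medium with 10% FBS. Read-out: luminescence.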
ELG1 genotoxic: qHTS screen for small molecules that induce genotoxicity in human embryonic kidney (HEK293T) cells expressing luciferase-tagged ELG1 | HEK293T ELG1-luciferase reporter, luminescence, 16 h | Potency, µM (top dose mostly 46 µM), usual class: activators | actives 1.3% (n = 330,000) | AID 504466, 2011; further: nearly all actives have a fitted effect of over 60% in size
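Genotoxic stress is detected as increased luminescence from luciferase-tagged ELG1 in HEK293T cells, measured with ONE-Glo after a 16 hr treatment at 37 °C.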
SMN2 splice up: qHTS Assay for Enhancers of SMN2 Splice Variant Expression; HEK293 SMN2-luciferase splicing reporter, luminescence, 30-36 h; Potency, µM (doses to about 46.1 µM), most hits filed as activators; actives 2.8% (n = 210,000); further: nearly all actives have a fitted effect of over 55% in size
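HEK293 cells carry an SMN2 minigene-luciferase reporter in which exon 7 inclusion puts luciferase in frame. Cells were seeded at 2000 cells/well, attached for 10-12 hours, then exposed to compounds for 30-36 hours at 37C before ONE-Glo luminescence.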
uPA generation: qHTS for Inhibitors of Cell Surface uPA Generation; cell surface uPA generation assay, qHTS; actives 0.31% (n = 330,000); AID 540303, 2011; Potency, µM (doses to about 38.3 µM), usual class: inhibitors; active means well fitted inhibition curve with a large enough effect; inconclusive means small, poorly fitted or top-dose-only effect; inactive means no such curve, though single readings can be large or run the other way; tested in mouse RAW 264.7 cells; further: nearly all actives have a fitted effect of over 55% in size
FLuc counter: qHTS profiling assay for firefly luciferase inhibitor/activator using purifed enzyme and Km concentrations of substrates (counterscreen for miR-21 project). Luciferin 4-monooxygenase (Photinus pyralis), P08659. purified FLuc, Km substrates, luminescence inhibition. Potency, µM (doses to about 57.5 µM), most hits filed as inhibitors. actives 6.9% (n = 360,000); further: nearly all actives have a fitted effect of over 55% in size
Target sequence (P08659 whole entry, looked up): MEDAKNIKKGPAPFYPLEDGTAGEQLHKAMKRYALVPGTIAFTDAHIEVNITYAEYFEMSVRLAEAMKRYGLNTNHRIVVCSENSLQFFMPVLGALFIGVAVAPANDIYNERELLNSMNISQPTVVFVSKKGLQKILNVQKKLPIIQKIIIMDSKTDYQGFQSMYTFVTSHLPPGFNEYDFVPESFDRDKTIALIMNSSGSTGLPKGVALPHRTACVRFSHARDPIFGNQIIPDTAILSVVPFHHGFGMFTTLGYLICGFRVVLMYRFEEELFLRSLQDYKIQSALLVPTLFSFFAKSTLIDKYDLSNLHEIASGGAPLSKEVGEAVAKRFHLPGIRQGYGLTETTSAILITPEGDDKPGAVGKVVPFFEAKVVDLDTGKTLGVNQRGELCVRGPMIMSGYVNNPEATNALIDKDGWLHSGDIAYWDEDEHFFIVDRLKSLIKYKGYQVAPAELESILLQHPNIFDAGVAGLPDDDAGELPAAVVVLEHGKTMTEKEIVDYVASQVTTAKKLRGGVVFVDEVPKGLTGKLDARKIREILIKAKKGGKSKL
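Purified P. pyralis luciferase (10nM final) with 10uM D-luciferin and 10uM ATP (Km levels) in 50mM Tris acetate pH 7.5, 10mM Mg acetate, 0.01% Tween-20, 0.05% BSA; qHTS 6-point titration, ~60 µM downward; luminescence read.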
Each line names hits and unclear results; the compound was inactive in the other large screens. Unless noted, the call rests on the fitted dose curve; in most records, active means well fitted curve in the direction sought with a large enough effect; inconclusive means small, poorly fitted or top-dose-only effect, or another doubt; inactive means no such curve, though single readings can be large; an effect the other way counts as inactive or inconclusive.

Cc1cc(N2CCN(C(=O)c3ccco3)CC2)n2ncnc2n1	none
Cc1cccc(C)c1NC(=O)c1ccc(N2CCCC2=O)cc1	none (no result: SMN2 splice up)
c1cc(CNc2ccc3c(c2)OCCO3)ccn1	ELG1 genotoxic 18.4µM, FLuc counter inconclusive
Cc1ccc(-c2cn3nc(N4CCCC(C(=O)NCc5ccccc5F)C4)sc3n2)cc1 (configuration not stated)	FLuc counter 6.01µM (no result: NPC1 promoter act, Rab9 prom act, ELG1 genotoxic, SMN2 splice up, uPA generation)
CC(=O)c1cccc(NC(=O)Nc2nnc(N3CCCC3)s2)c1	none (no result: NPC1 promoter act, Rab9 prom act, ELG1 genotoxic, SMN2 splice up, uPA generation)
COc1ccc(-c2coc3cc(OC)cc(OC)c3c2=O)cc1	NPC1 promoter act inconclusive, Rab9 prom act inconclusive, ELG1 genotoxic inconclusive, FLuc counter 15µM
Cc1ccc(C(=O)Oc2oc(-c3ccco3)nc2C=Nc2ccc(Cl)cc2)cc1	NPC1 promoter act 1.8µM, Rab9 prom act 3.2µM, ELG1 genotoxic inconclusive, SMN2 splice up 14µM, FLuc counter 4.8µM
COc1cccc(Nc2nc3ccc(OC)cc3s2)c1	NPC1 promoter act inconclusive, Rab9 prom act 4.5µM, ELG1 genotoxic inconclusive, SMN2 splice up 20µM, FLuc counter 4.3µM
COc1ccc(N2CCN(S(=O)(=O)c3ccc4oc(=O)c5ncn(C)c5c4c3)CC2)cc1	none (no result: NPC1 promoter act, Rab9 prom act, ELG1 genotoxic, SMN2 splice up, uPA generation)
O=C(O)c1ccc(NC(=O)c2ccccc2NC(=O)c2ccccc2Br)cc1	FLuc counter 16.9µM (no result: SMN2 splice up)
COc1cccc(NC(=O)c2cnc[nH]2)c1	FLuc counter inconclusive (no result: SMN2 splice up)
COc1ccc(-c2nn3c(=O)c(C)nnc3s2)cc1	FLuc counter inconclusive (no result: SMN2 splice up)
CN(C)c1cccc(C(=O)NNC(=O)CN2C(=O)C3CC=CCC3C2=O)c1 (configuration not stated)	ELG1 genotoxic 10.3µM (no result: NPC1 promoter act, Rab9 prom act, SMN2 splice up, FLuc counter)
Oc1ccc(COC2CCN(Cc3ccccc3)C2)c2cccnc12 (configuration not stated)	none (no result: ELG1 genotoxic, SMN2 splice up, uPA generation)
COc1cccc2cc(C(=O)NCc3ccc(Cl)cc3)c(=N)oc12	FLuc counter inconclusive (no result: SMN2 splice up)
C=C(C)C(=O)/C=C/CCC/C=C/C(=O)OCC	none (no result: NPC1 promoter act, Rab9 prom act, ELG1 genotoxic, uPA generation, FLuc counter)
COC(=O)c1ccc2c(c1)N(CC(=O)Nc1ccc(C)cc1Cl)C(=O)c1ccccc1S2	none (no result: NPC1 promoter act, Rab9 prom act, ELG1 genotoxic, SMN2 splice up, uPA generation)
CCOc1ccccc1NS(=O)(=O)c1cc2[nH]c(=O)c(=O)[nH]c2cc1C	none (no result: NPC1 promoter act, Rab9 prom act, ELG1 genotoxic, SMN2 splice up, uPA generation)
CCOC(=O)/C=C/CCC/C=C/C(=O)c1ccccc1	none (no result: NPC1 promoter act, Rab9 prom act, ELG1 genotoxic, uPA generation, FLuc counter)
O=C(O)C(O)C(O)c1nc2ccccc2[nH]1 (configuration not stated)	none
COc1cccc2[nH]c(-c3ccccn3)nc12	SMN2 splice up 4µM (no result: NPC1 promoter act, Rab9 prom act, ELG1 genotoxic, uPA generation, FLuc counter)
CC(=O)c1cccc(NC(=S)NC(=O)c2cccc(C)c2)c1	NPC1 promoter act inconclusive, Rab9 prom act 3.2µM, ELG1 genotoxic inconclusive, SMN2 splice up 16µM, FLuc counter 4.3µM
COC(=O)c1c(N)sc(C(=O)NCCc2ccccc2)c1C	NPC1 promoter act inconclusive, Rab9 prom act inconclusive, ELG1 genotoxic 0.23µM, FLuc counter 0.095µM (no result: SMN2 splice up)
O=C(COc1ccc2oc(-c3ccccc3)cc(=O)c2c1)NCc1ccco1	Rab9 prom act inconclusive, FLuc counter 2.4µM
COc1ccc(C2CC2/C(C)=N/OC(=O)c2ccc(F)cc2)cc1 (configuration not stated)	FLuc counter inconclusive
Cc1cc(SCC#N)n2nc(C)c(-c3ccccc3)c2n1	FLuc counter inconclusive
C=CCOc1ccc(C(=O)/C=C2/C(=O)Nc3ccccc32)cc1	FLuc counter 1.51µM (no result: SMN2 splice up)
COc1ccc(C(CNC(=O)COc2ccc(Cl)c(C)c2)N2CCOCC2)cc1 (configuration not stated)	none (no result: NPC1 promoter act, Rab9 prom act, ELG1 genotoxic, SMN2 splice up, uPA generation)
CC(C)c1ccc(NC(=O)COC(=O)CSc2nnc(N)s2)cc1	FLuc counter 15.1µM
S=C(Nc1ccc(Cl)cc1)NC1CCCCC1	FLuc counter 15µM (no result: SMN2 splice up)
Cc1cccc(-c2cc(NC(=O)c3ccccc3C)n(-c3ccccc3)n2)c1	FLuc counter 11µM (no result: NPC1 promoter act, Rab9 prom act, ELG1 genotoxic, SMN2 splice up, uPA generation)
Clc1cc(Cl)c2nc(N3CCCC3)sc2c1	none (no result: NPC1 promoter act, Rab9 prom act, ELG1 genotoxic, SMN2 splice up, FLuc counter)
Cc1cccc(N2CCN(C(=O)c3cn4ccccc4n3)CC2C)c1 (configuration not stated)	none
COc1ccc(C(=O)N2CCCC(C(N)=O)C2)cc1S(=O)(=O)N1CCOCC1 (configuration not stated)	none (no result: SMN2 splice up)
COc1ccc(NC(=O)c2ccc(Cc3ccc(C)cc3)o2)cc1	FLuc counter 15.1µM
Cc1occc1C(=O)N/N=C/c1ccc(OCc2ccccc2)cc1	NPC1 promoter act inconclusive, Rab9 prom act 2.8µM, ELG1 genotoxic inconclusive, FLuc counter inconclusive (no result: SMN2 splice up)
Nc1c(-c2ccc(Cl)cc2)nnn1-c1ccccc1	NPC1 promoter act 3.16µM, Rab9 prom act 2.24µM, ELG1 genotoxic inconclusive, FLuc counter inconclusive (no result: SMN2 splice up)
CCOC(=O)c1cnc2c(C)c(C)ccc2c1Nc1ccc(S(=O)(=O)Nc2ncccn2)cc1	SMN2 splice up inconclusive, FLuc counter 19µM

Bioassay records from PubChem BioAssay.
